The values that follow come from paper PMC11006913.

Test in all cases: PBM; 200 nM protein, PBS
Common to all, as to details: dsDNA, one strand shown

In experiment [1] the target is HOXB9 (Homo sapiens, UniProt P17482 171-250, T197M).
Experiment [2] deals with HOXC9 (Homo sapiens, UniProt P31274 178-260, K195R).
Experiment [3] concerns the target HOXC10 (Homo sapiens, UniProt Q9NYD6 254-340).
Experiment [4] addresses HOXB9 (Homo sapiens, UniProt P17482 171-250).
Experiment [5] concerns the target HOXC9 (Homo sapiens, UniProt P31274 178-260).
Experiment [6] has as its target HOXD13 (Homo sapiens, UniProt P35453 263-343, T313R).
Experiment [7] has as its target HOXC9 (Homo sapiens, UniProt P31274 178-260, R193K).
Experiment [8] concerns the target HOXD13 (Homo sapiens, UniProt P35453 263-343).
The target in experiment [9] is HOXC10 (Homo sapiens, UniProt Q9NYD6 254-340, K271E).
HOXC10 (Homo sapiens, UniProt Q9NYD6 254-340, K271E), sequence (Q9NYD6 254-340 K271E): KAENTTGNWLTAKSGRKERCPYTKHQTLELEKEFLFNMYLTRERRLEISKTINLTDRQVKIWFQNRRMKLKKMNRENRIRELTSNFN
For experiment [10], the target named is HOXD13 (Homo sapiens, UniProt P35453 263-343, T313A).
HOXD13 (Homo sapiens, UniProt P35453 263-343, T313A), sequence (P35453 263-343 T313A): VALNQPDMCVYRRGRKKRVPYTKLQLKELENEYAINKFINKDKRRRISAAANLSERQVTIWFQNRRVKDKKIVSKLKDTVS
The target in experiment [11] is HOXB9 (Homo sapiens, UniProt P17482 171-250, R186Q).
HOXB9 (Homo sapiens, UniProt P17482 171-250, R186Q), sequence (P17482 171-250 R186Q): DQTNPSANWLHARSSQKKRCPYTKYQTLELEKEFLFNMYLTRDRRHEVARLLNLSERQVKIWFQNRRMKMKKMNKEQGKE
Experiment [12] has as its target HOXC9 (Homo sapiens, UniProt P31274 178-260, R222W).
The target in experiment [13] is HOXA2 (Homo sapiens, UniProt O43364 129-215, R185T).
HOXA2 (Homo sapiens, UniProt O43364 129-215, R185T), sequence (O43364 129-215 R185T): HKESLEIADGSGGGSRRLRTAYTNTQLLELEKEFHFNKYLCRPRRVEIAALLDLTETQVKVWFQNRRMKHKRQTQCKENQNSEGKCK
Experiment [14] concerns the target HOXA2 (Homo sapiens, UniProt O43364 129-215, R185K).
The target of experiment [15] is HOXA2 (Homo sapiens, UniProt O43364 129-215, Y150S).
HOXA2 (Homo sapiens, UniProt O43364 129-215, Y150S), sequence (O43364 129-215 Y150S): as the sequence (O43364 129-215 R185T) above, with Y22S, T57R counted along it
Experiment [16] has as its target HOXA2 (Homo sapiens, UniProt O43364 129-215).
Experiment [17] addresses ALX1 (Homo sapiens, UniProt Q15699 118-204, L144V).
Experiment [18] concerns the target ALX1 (Homo sapiens, UniProt Q15699 118-204, L144R).
Experiment [19] concerns the target ALX1 (Homo sapiens, UniProt Q15699 118-204).

HOXC9 (Homo sapiens, UniProt P31274 178-260, K195R), sequence (P31274 178-260 K195R): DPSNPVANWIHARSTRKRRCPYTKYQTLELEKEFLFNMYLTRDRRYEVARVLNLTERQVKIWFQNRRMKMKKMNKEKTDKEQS
HOXD13 (Homo sapiens, UniProt P35453 263-343), sequence (P35453 263-343): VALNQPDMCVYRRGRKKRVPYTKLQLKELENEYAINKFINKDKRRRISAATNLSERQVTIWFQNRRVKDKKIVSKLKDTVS
HOXC9 (Homo sapiens, UniProt P31274 178-260, R193K), sequence (P31274 178-260 R193K): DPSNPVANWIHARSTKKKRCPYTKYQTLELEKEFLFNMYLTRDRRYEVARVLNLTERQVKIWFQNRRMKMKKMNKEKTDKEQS
HOXD13 (Homo sapiens, UniProt P35453 263-343, T313R), sequence (P35453 263-343 T313R): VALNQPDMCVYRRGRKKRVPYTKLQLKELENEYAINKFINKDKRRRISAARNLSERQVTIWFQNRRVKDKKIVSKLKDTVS
HOXC9 (Homo sapiens, UniProt P31274 178-260, R222W), sequence (P31274 178-260 R222W): as the sequence (P31274 178-260 R193K) above, with K16R, R45W counted along it
HOXB9 (Homo sapiens, UniProt P17482 171-250), sequence (P17482 171-250): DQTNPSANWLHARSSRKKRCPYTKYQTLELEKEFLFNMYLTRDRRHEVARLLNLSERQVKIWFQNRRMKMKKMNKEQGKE
HOXC10 (Homo sapiens, UniProt Q9NYD6 254-340), sequence (Q9NYD6 254-340): as the sequence (Q9NYD6 254-340 K271E) above, with E18K counted along it
HOXC9 (Homo sapiens, UniProt P31274 178-260), sequence (P31274 178-260): as the sequence (P31274 178-260 R193K) above, with K16R counted along it
HOXB9 (Homo sapiens, UniProt P17482 171-250, T197M), sequence (P17482 171-250 T197M): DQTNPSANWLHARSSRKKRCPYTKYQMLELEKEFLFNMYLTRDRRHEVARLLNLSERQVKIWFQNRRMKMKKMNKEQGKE
ALX1 (Homo sapiens, UniProt Q15699 118-204), sequence (Q15699 118-204): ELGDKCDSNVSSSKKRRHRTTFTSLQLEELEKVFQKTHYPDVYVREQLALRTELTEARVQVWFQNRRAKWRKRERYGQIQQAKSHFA
HOXA2 (Homo sapiens, UniProt O43364 129-215), sequence (O43364 129-215): as the sequence (O43364 129-215 R185T) above, with T57R counted along it
HOXA2 (Homo sapiens, UniProt O43364 129-215, R185K), sequence (O43364 129-215 R185K): as the sequence (O43364 129-215 R185T) above, with T57K counted along it
ALX1 (Homo sapiens, UniProt Q15699 118-204, L144V), sequence (Q15699 118-204 L144V): as the sequence (Q15699 118-204) above, with L27V counted along it
ALX1 (Homo sapiens, UniProt Q15699 118-204, L144R), sequence (Q15699 118-204 L144R): as the sequence (Q15699 118-204) above, with L27R counted along it

As for CTATAAAA, the binding signal with HOXB9 [1] was 9.77 upbm affinity estimate (log intensity, higher = more binding, comparable within an allelic series); in the experiment with HOXC9 [2], 12.8 upbm affinity estimate (log intensity, higher = more binding, comparable within an allelic series); with HOXC10 [3] it was 12.4 upbm affinity estimate (log intensity, higher = more binding, comparable within an allelic series); with HOXB9 [4], 12.2 upbm affinity estimate (log intensity, higher = more binding, comparable within an allelic series); with HOXC9 [5] it was 12.9 upbm affinity estimate (log intensity, higher = more binding, comparable within an allelic series); with HOXD13 [6] it was 11.1 upbm affinity estimate (log intensity, higher = more binding, comparable within an allelic series). Besides, the binding signal was 12.8 upbm affinity estimate (log intensity, higher = more binding, comparable within an allelic series) with HOXC9 [7]; 12.4 upbm affinity estimate (log intensity, higher = more binding, comparable within an allelic series) in the experiment with HOXD13 [8]; 11.7 upbm affinity estimate (log intensity, higher = more binding, comparable within an allelic series) in the experiment with HOXC10 [9]; 12.2 upbm affinity estimate (log intensity, higher = more binding, comparable within an allelic series) in the experiment with HOXD13 [10]; 11.9 upbm affinity estimate (log intensity, higher = more binding, comparable within an allelic series) with HOXB9 [11]; 11.4 upbm affinity estimate (log intensity, higher = more binding, comparable within an allelic series) with HOXC9 [12].

On to ACTATAAA, for which the binding signal with HOXB9 [1] was 9.75 upbm affinity estimate (log intensity, higher = more binding, comparable within an allelic series); with HOXC9 [2] it was 12.4 upbm affinity estimate (log intensity, higher = more binding, comparable within an allelic series); in the experiment with HOXC10 [3], 12.1 upbm affinity estimate (log intensity, higher = more binding, comparable within an allelic series); with HOXB9 [4] it was 11.7 upbm affinity estimate (log intensity, higher = more binding, comparable within an allelic series); in the experiment with HOXC9 [5], 12.6 upbm affinity estimate (log intensity, higher = more binding, comparable within an allelic series); in the experiment with HOXD13 [6] it was 10.9 upbm affinity estimate (log intensity, higher = more binding, comparable within an allelic series). The binding signal is 12.5 upbm affinity estimate (log intensity, higher = more binding, comparable within an allelic series) in the experiment with HOXC9 [7]; 12 upbm affinity estimate (log intensity, higher = more binding, comparable within an allelic series) with HOXD13 [8]; 11.4 upbm affinity estimate (log intensity, higher = more binding, comparable within an allelic series) in the experiment with HOXC10 [9]; 11.8 upbm affinity estimate (log intensity, higher = more binding, comparable within an allelic series) with HOXD13 [10]; 11.4 upbm affinity estimate (log intensity, higher = more binding, comparable within an allelic series) with HOXB9 [11]; 11 upbm affinity estimate (log intensity, higher = more binding, comparable within an allelic series) in the experiment with HOXC9 [12].

Consider ACCATAAA, for which the binding signal with HOXB9 [1] was 9.6 upbm affinity estimate (log intensity, higher = more binding, comparable within an allelic series); with HOXC9 [2], 12.5 upbm affinity estimate (log intensity, higher = more binding, comparable within an allelic series); with HOXC10 [3] it was 12.3 upbm affinity estimate (log intensity, higher = more binding, comparable within an allelic series); in the experiment with HOXB9 [4] it was 11.9 upbm affinity estimate (log intensity, higher = more binding, comparable within an allelic series); with HOXC9 [5] it was 12.8 upbm affinity estimate (log intensity, higher = more binding, comparable within an allelic series); with HOXD13 [6], 10.8 upbm affinity estimate (log intensity, higher = more binding, comparable within an allelic series). For the same sequence, the binding signal with HOXC9 [7] is 12.7 upbm affinity estimate (log intensity, higher = more binding, comparable within an allelic series); in the experiment with HOXD13 [8], 12 upbm affinity estimate (log intensity, higher = more binding, comparable within an allelic series); with HOXC10 [9], 11.5 upbm affinity estimate (log intensity, higher = more binding, comparable within an allelic series); in the experiment with HOXD13 [10] it was 11.7 upbm affinity estimate (log intensity, higher = more binding, comparable within an allelic series); with HOXB9 [11] it was 11.6 upbm affinity estimate (log intensity, higher = more binding, comparable within an allelic series); with HOXC9 [12], 10.9 upbm affinity estimate (log intensity, higher = more binding, comparable within an allelic series).

As to CCTAGGGC, the binding signal was 8.55 upbm affinity estimate (log intensity, higher = more binding, comparable within an allelic series) in the experiment with HOXB9 [1]; 9.6 upbm affinity estimate (log intensity, higher = more binding, comparable within an allelic series) in the experiment with HOXC9 [2]; 6.96 upbm affinity estimate (log intensity, higher = more binding, comparable within an allelic series) with HOXA2 [13]; 8.37 upbm affinity estimate (log intensity, higher = more binding, comparable within an allelic series) with HOXB9 [4]; 9.6 upbm affinity estimate (log intensity, higher = more binding, comparable within an allelic series) with HOXC9 [5]; 9.53 upbm affinity estimate (log intensity, higher = more binding, comparable within an allelic series) with HOXC9 [7]. The binding signal with HOXA2 [14] was 10.4 upbm affinity estimate (log intensity, higher = more binding, comparable within an allelic series); in the experiment with HOXB9 [11], 8.47 upbm affinity estimate (log intensity, higher = more binding, comparable within an allelic series); with HOXC9 [12], 9.68 upbm affinity estimate (log intensity, higher = more binding, comparable within an allelic series); with HOXA2 [15] it was 10.4 upbm affinity estimate (log intensity, higher = more binding, comparable within an allelic series); with HOXA2 [16] it was 6.98 upbm affinity estimate (log intensity, higher = more binding, comparable within an allelic series).

CTATTAAA: the binding signal with HOXB9 [1] was 9.97 upbm affinity estimate (log intensity, higher = more binding, comparable within an allelic series); with HOXC9 [2], 12.6 upbm affinity estimate (log intensity, higher = more binding, comparable within an allelic series); with HOXB9 [4], 11.9 upbm affinity estimate (log intensity, higher = more binding, comparable within an allelic series); with HOXC9 [5], 12.8 upbm affinity estimate (log intensity, higher = more binding, comparable within an allelic series); in the experiment with ALX1 [17] it was 9.79 upbm affinity estimate (log intensity, higher = more binding, comparable within an allelic series); in the experiment with HOXD13 [6], 11 upbm affinity estimate (log intensity, higher = more binding, comparable within an allelic series). The binding signal was 12.7 upbm affinity estimate (log intensity, higher = more binding, comparable within an allelic series) with HOXC9 [7]; 9.81 upbm affinity estimate (log intensity, higher = more binding, comparable within an allelic series) with ALX1 [18]; 12 upbm affinity estimate (log intensity, higher = more binding, comparable within an allelic series) with HOXD13 [8]; 11.8 upbm affinity estimate (log intensity, higher = more binding, comparable within an allelic series) with HOXC10 [9]; 11.9 upbm affinity estimate (log intensity, higher = more binding, comparable within an allelic series) in the experiment with HOXD13 [10]; 11.6 upbm affinity estimate (log intensity, higher = more binding, comparable within an allelic series) with HOXB9 [11]. In addition, the binding signal is 11.1 upbm affinity estimate (log intensity, higher = more binding, comparable within an allelic series) with HOXC9 [12] and 10.3 upbm affinity estimate (log intensity, higher = more binding, comparable within an allelic series) in the experiment with ALX1 [19].
